According to PubChem BioAssay (NCI):
This is part of a sample that, as a whole, favours compounds with a hit. Of some 83,000 tested, about 20% had one in any assay.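 Values shown are percent growth following 48 h exposure of cells in 96-well plates to a single concentration of compound; below 10 was considered active.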 Active and inactive are the calls of the source.

Tests used:
Assay in all cases: NCI-60 one-dose screen, 48 h (100 = growth as untreated, 0 = no growth, -100 = all killed)
Details in all cases: 10 µM unless noted
[1] = system: NCI-H23 lung
[2] = system: NCI-H226 lung
[3] = system: NCI-H322M lung
[4] = system: HOP-62 NSCLC
[5] = system: NCI-H460 lung
[6] = system: HOP-92 NSCLC
[7] = system: NCI-H522 lung
[8] = system: A549/ATCC NSCLC
[9] = system: 786-0 renal
[10] = system: COLO 205 colon
[11] = system: DU-145 prostate
[12] = system: K-562 leukemia
[13] = system: MALME-3M melanoma
[14] = system: MDA-MB-231 breast
[15] = system: RXF 393 renal
[16] = system: SF-268 CNS
[17] = system: SF-295 CNS
[18] = system: SF-539 CNS
[19] = system: UACC-257 melanoma
[20] = system: M14 melanoma

Measured: growth

Cc1nc(Nc2ccccn2)sc1C1=NNC(c2ccccc2F)C1 (stereo not given)
active: [7] -18.9%
inactive: [1] 67.6% | [2] 78.9% | [3] 89.1% | [4] 70.6% | [5] 28% | [6] 62.4% | [8] 59.2% | [9] 57.6% | [10] 86% | [11] 67.4% | [12] 15.1% | [13] 63.8% | [14] 47.5% | [15] 87.5% | [16] 78.2% | [17] 39.6% | [18] 32.4% | [19] 83.2% | [20] 52.6%

COc1ccc2[nH]c(O)c(N=Nc3nc(-c4ccc(Br)cc4)cs3)c2c1
inactive: [3] 28.2% | [7] 19.1% | [11] 16% | [12] 17.9% | [14] 35.7% | [16] 30.5% | [19] 30.3% | [20] 14.4%
active: [1] -6.52% | [2] -36.4% | [4] -10.1% | [5] -35.4% | [6] -34.4% | [8] -41.3% | [9] -81.3% | [10] -13.2% | [13] -36.3% | [15] -64.2% | [17] 9.66% | [18] -68.4%

CCCSc1nnc(-c2sc3nc4ccccc4n3c2C)o1
inactive: [1] 111% | [2] 106% | [3] 102% | [4] 132% | [5] 103% | [6] 101% | [7] 100% | [8] 99.8% | [9] 81.5% | [10] 131% | [11] 103% | [12] 97.4% | [13] 116% | [14] 108% | [15] 87.3% | [16] 115% | [17] 105% | [18] 108% | [19] 102% | [20] 106%

COc1ccc2c(c1)C(Sc1ccc(F)cc1)c1c(nc(N)c(C#N)c1N)O2 (stereo not given)
inactive: [1] 90.7% | [2] 90.9% | [3] 94.4% | [4] 111% | [5] 95.7% | [6] 116% | [7] 78.9% | [8] 96.2% | [9] 80.7% | [10] 104% | [11] 99.5% | [12] 63.5% | [13] 88.3% | [14] 80.1% | [15] 69.2% | [16] 85% | [17] 92.8% | [18] 90.5% | [19] 104% | [20] 84.9%

COC(=O)c1c(C(=O)OC)c2ccc3c4ccccc4ccc3n2c1C(=O)C(C)Br (stereo not given)
inactive: [1] 33.4% | [2] 61.7% | [3] 83.4% | [4] 67.1% | [5] 17.2% | [6] 53.5% | [8] 50.5% | [9] 41.9% | [10] 43.2% | [11] 71.7% | [13] 37.9% | [14] 33.1% | [15] 32.8% | [16] 69.3% | [17] 78% | [18] 17.2% | [19] 57% | [20] 46.5%
active: [7] -55.9% | [12] 4.34%

CS(=O)(=O)Nc1cccc(-n2cnc3cc(-c4ccc(O)cc4)ccc32)c1
inactive: [1] 35.3% | [2] 33% | [3] 53.1% | [4] 32.1% | [5] 20.3% | [6] 96.8% | [7] 25% | [8] 53.7% | [9] 44.7% | [10] 31.5% | [11] 29.2% | [12] 18% | [13] 27.3% | [14] 49.3% | [16] 50.3% | [17] 32% | [19] 70.5% | [20] 26.2%
active: [15] -14.2% | [18] 0.311%

Cc1ccc(NC(=O)N/N=C/c2c[nH]c3ccccc23)c(C)c1
inactive: [1] 12.6% | [2] 12.6% | [3] 42% | [4] 34.4% | [6] 16.3% | [8] 14.9% | [11] 12.9% | [12] 10.5% | [13] 52.8% | [14] 21.1% | [16] 11.8% | [19] 46.5% | [20] 12.5%
active: [5] 5.78% | [7] -36.8% | [9] -18.4% | [10] -51.5% | [15] -12.3% | [17] 5.78% | [18] -5.67%

CN(C)c1nc(NCCNS(=O)(=O)c2ccc(C3=Nc4c(N)nc(N)nc4NC(c4ccc(C(F)(F)F)cc4)C3)cc2)nc(N2CCOCC2)n1 (stereo not given)
inactive: [1] 74% | [2] 54.1% | [3] 84.2% | [4] 51.8% | [5] 35.6% | [7] 35% | [8] 40.2% | [9] 20.2% | [11] 61.8% | [13] 60.3% | [14] 38.5% | [15] 16.6% | [16] 38.6% | [17] 45.5% | [18] 34.3% | [19] 52.9% | [20] 28%
active: [6] -17% | [10] -14.2% | [12] 9.12%

CC1=C(C(=O)OCc2ccccc2)C(c2cccc3ccccc23)n2c(nc3ccccc32)N1 (stereo not given)
active: [5] 9.99% | [7] -42.2% | [15] 0.534%
inactive: [1] 46.4% | [2] 19.4% | [3] 36.6% | [4] 38.3% | [6] 64.6% | [8] 33.9% | [9] 30.3% | [10] 13.9% | [11] 28.9% | [12] 11.7% | [13] 16.8% | [14] 37.9% | [16] 44.9% | [17] 10.5% | [18] 11.8% | [19] 40.7% | [20] 23.9%

COc1ccc2c(c1)c(-c1cc(N)n3nc(-c4c[nH]c5ccccc45)cc3n1)cn2C
active: [1] -69.9% | [2] -33.1% | [3] -53.5% | [4] -71.5% | [5] -69.7% | [6] -66.7% | [7] -70.4% | [8] -88.1% | [9] -84.5% | [10] -83.9% | [11] -46.6% | [12] 1.75% | [13] -89.9% | [14] -75.7% | [15] -79% | [16] -41.1% | [17] -76.9% | [18] -97.1% | [19] -89.6% | [20] -71.2%

COc1cc(/C=C/C(=O)c2cnn(-c3cc(=O)[nH]c4ccc(C)cc34)c2C)cc(OC)c1OC
active: [1] -45% | [2] -17.8% | [3] 9.59% | [4] 2.27% | [5] 8.08% | [7] -87.1% | [8] 6.23% | [9] -27% | [10] -91.6% | [11] -54.6% | [12] 0.896% | [13] -19.5% | [14] -2.3% | [15] -76.9% | [16] 6.69% | [18] -29% | [19] 5.74% | [20] -51.2%
inactive: [6] 50.6% | [17] 12.7%

O=C(CSc1nc2sc3c(c2c(=O)n1-c1ccc(Cl)cc1)CCCC3)NNC(=O)c1ccc(Br)cc1
inactive: [1] 55.6% | [2] 45.2% | [3] 52.7% | [4] 17% | [5] 76.9% | [6] 61.2% | [7] 64.4% | [8] 82.6% | [9] 98.5% | [10] 120% | [11] 97.4% | [12] 55.5% | [13] 69.2% | [14] 25.6% | [15] 76% | [16] 84.9% | [17] 84.1% | [19] 98.6% | [20] 71.9%
active: [18] -29.5%

O=C(CSc1nc2sc3c(c2c(=O)n1-c1ccc(Cl)cc1)CCCC3)NNC(=O)c1ccc(F)cc1
inactive: [1] 73.7% | [2] 62.7% | [3] 73.8% | [4] 23.7% | [5] 88.6% | [6] 69.2% | [7] 77.3% | [8] 94.2% | [9] 96.8% | [10] 125% | [11] 109% | [12] 72.3% | [13] 80.5% | [14] 28.8% | [15] 89.7% | [16] 95.9% | [17] 90.4% | [19] 106% | [20] 80.6%
active: [18] -28.4%

O=C(N=Nc1c(O)[nH]c2ccc(Br)cc12)c1ccc2nc(-c3ccc(Cl)cc3)[nH]c2c1
inactive: [2] 16.6% | [8] 14.9% | [12] 10% | [19] 46%
active: [1] -69.4% | [3] 6.48% | [4] -55.9% | [5] -19.4% | [6] -9.49% | [7] -47.2% | [9] -73.7% | [10] -36.1% | [11] -4.97% | [13] -34.7% | [14] -89.5% | [15] -42.3% | [16] -16.2% | [17] -62.8% | [18] -100% | [20] -3.86%
